Screening data: PubChem, National Center for Advancing Translational Sciences (NCATS)
JMJD2E inh: inhibitors of human JMJD2E histone demethylase; actives 1.6% (n = 230,000); Potency, µM (top dose mostly 57.1 µM), inactives show top-dose activity change, negative = inhibition, usual class: inhibitors; B2RXH2; JMJD2E catalytic domain, FDH-coupled NADH fluorescence (FDH is formaldehyde dehydrogenase);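 also: 0% = wells with enzyme and -100% = buffer wells without enzyme; nearly all actives have a fitted effect of over 50% in size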
HPGD inh: blocks human HPGD enzyme activity; P15428; purified HPGD, NADH fluorescence kinetic, PGE2 substrate; Potency, µM, for inactives: top-dose activity change, negative = inhibition, most hits filed as inhibitors; actives 4.3% (n = 150,000); AID 894; also: % is scaled to controls: 0 for no effect and ±100 for the full control effect
Target sequence (P15428 whole entry, looked up): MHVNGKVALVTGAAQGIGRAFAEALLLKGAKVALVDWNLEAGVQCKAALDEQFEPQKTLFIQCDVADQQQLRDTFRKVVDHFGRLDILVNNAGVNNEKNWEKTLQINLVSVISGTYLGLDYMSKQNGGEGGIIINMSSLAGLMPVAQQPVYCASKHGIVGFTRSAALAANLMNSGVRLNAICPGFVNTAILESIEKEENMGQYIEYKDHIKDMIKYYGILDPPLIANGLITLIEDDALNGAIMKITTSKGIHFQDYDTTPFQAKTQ
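NADH formation kinetics: reaction with 30 uM PGE2 and 1 mM NAD+ (final), 20 nM enzyme, Tris-HCl pH 8 with Tween 20, after 15 min compound preincubation at room temperature. Fluorescence change, last versus first of five reads.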
HTT ATP protect: Huntington cell model cytoprotection by ATP luminescence | actives 0.14% (n = 230,000) | PC12 HTT-Q103 induced, cytoprotection, ATP luminescence, 40 h | AID 1471 | Potency, µM (titrated, usually from 56.4 µM), inactives show cytoprotection (ATP increase), usual class: activators; active = well fitted curve in the direction sought with a large enough effect; inconclusive = small, poorly fitted or top-dose-only effect, or another doubt; inactive = no such curve, though single readings can be large; an effect the other way counts as inactive or inconclusive; also: % of control where 0% means no effect; nearly all actives have a fitted effect of over 45% in size
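Cells were plated at 1500 per well in phenol red-free DMEM with 5% equine and 5% calf serum. Tebufenozide (100 nM final) and compounds were added, then ATPlite reagent, and luminescence was read.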
ALDH1A1 block: blocks purified human ALDH1A1 activity; P00352; actives 7.3% (n = 220,000); Purified ALDH1A1, NADH fluorescence, propionaldehyde substrate; Potency, µM (series often up to 75.3 µM), for inactives: top-dose activity, negative = inhibition, usual class: inhibitors;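 also: plate controls were no enzyme wells and a reference inhibitor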
Target sequence (P00352 whole entry, looked up): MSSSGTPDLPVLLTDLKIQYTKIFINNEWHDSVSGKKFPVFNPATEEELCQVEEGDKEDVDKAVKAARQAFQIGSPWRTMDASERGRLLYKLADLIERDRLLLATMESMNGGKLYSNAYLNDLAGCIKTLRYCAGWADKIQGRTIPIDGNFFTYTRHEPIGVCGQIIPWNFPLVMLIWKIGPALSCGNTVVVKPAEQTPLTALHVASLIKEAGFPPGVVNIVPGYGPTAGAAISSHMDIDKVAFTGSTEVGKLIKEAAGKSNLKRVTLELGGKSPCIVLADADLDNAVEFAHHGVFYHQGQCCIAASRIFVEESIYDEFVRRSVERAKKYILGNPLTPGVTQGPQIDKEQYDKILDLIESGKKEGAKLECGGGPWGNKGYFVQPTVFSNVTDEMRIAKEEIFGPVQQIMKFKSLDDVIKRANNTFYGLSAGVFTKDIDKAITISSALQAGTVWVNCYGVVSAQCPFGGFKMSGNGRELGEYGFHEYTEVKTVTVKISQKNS
HTT aggregate: reduces HttQ103-GFP aggregates in PC12 cells | PC12 HttQ103-GFP aggregates, Acumen cytometry, 40 h | Potency, µM (top dose mostly 46.1 µM), for the others: at the highest dose activity change, negative = inhibition, usual class: inhibitors | actives 1.1% (n = 220,000) | AID 1688; active = well fitted curve in the direction sought with a large enough effect; inconclusive = small, poorly fitted or top-dose-only effect, or another doubt; inactive = no such curve, though single readings can be large; an effect the other way counts as inactive or inconclusive; also: % is scaled to controls: 0 for no effect and ±100 for the full control effect; nearly all actives have a fitted effect of over 60% in size
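Aggregates are detected as GFP objects 1–25 µm with signal 6 STDEV over background in lysates of induced PC12 cells. These carry Huntingtin exon 1 with 103 glutamines fused to GFP under an ecdysone promoter; compounds titrated.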
LMNA splice mod: LMNA splicing modulation. HeLa LMNA splicing GFP/RFP minigene ratio, 48 h. Potency, µM (top dose mostly 46.1 µM), for the others: at the highest dose ratio change, negative = inhibition, actives largely listed as inhibitors. actives 0.01% (n = 200,000); active = well fitted inhibition curve with a large enough effect in the signal ratio, with a control signal flat, not every such curve was filed as active; inconclusive = small, poorly fitted or top-dose-only effect, or effect the other way, or a change in a side signal; the % refers to the signal ratio; also: % is scaled to controls: 0 for no effect and ±100 for the full control effect
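Read-out is the ratio of GFP to DsRed2 object intensity, acquired by 488 nm laser-scanning cytometry on HeLa lamin A-EGFP minigene reporter cells. Compound incubation 48 hrs at 37 °C in Opti-MEM with 2% FBS; DMSO 0.5% final.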
An asterisk follows results filed as active; u = inconclusive; x = no result given; [ ] = dose if it differs, or a comment. Compounds with a hit are over-represented: about 9.2% of the library has one in this group of screens. Unless noted, calls follow the shape of the dose curve; as a rule, active = well fitted inhibition curve with a large enough effect (not every such curve was filed as active); inconclusive = small, poorly fitted or top-dose-only effect, or another doubt; inactive = no such curve, though single readings can be large or run the other way. Potency is read from the fitted curve at half-maximal effect.

SMILES	JMJD2E inh	HPGD inh	HTT ATP protect	ALDH1A1 block	HTT aggregate	LMNA splice mod
Cc1onc(-c2c(Cl)cccc2Cl)c1C(=O)c1ccc(F)cc1	1.0%	x	14.2%[10 µM]	x	17.5%[9.22 µM]	x
CC(C)(c1ccccc1)c1ccc(OCC(O)CNC2CCN(Cc3ccccc3)CC2)cc1 (configuration not stated)	10µM*	x	-58.1%	u	u	6.4%[9.22 µM]
CCc1cccc(Nc2cc(C)nc3nc(C)nn23)c1	-1.2%	-17.8%	25.3%[10 µM]	2.0%	35.5µM*	-1.0%
Oc1c(C(c2ccc(Cl)cc2)N2CCCC2)cc(Cl)c2cccnc12 (configuration not stated)	u	x	-103.8%	14.1µM*	u	u
CC(=O)c1ccc(S(=O)(=O)Nc2cccc(-c3ccc(N4CCCCCC4)nn3)c2)cc1	x	x	x	x	x	-6.3%[46 µM]
O=C(NC1=C(Nc2ccc(Cl)cc2)C(=O)c2ccccc2C1=O)c1ccccc1	u	-15.2%	7.2%[10 µM]	-3.7%	u	u
CC1(C)CC2CC(C)(CN2Cc2c(O)ccc3ccccc23)C1 (configuration not stated)	u	x	-5.2%[10 µM]	u	u	x
Oc1c(C(c2ccccc2)N2CCc3ccccc3C2)sc2ncnn12 (configuration not stated)	-2.3%	31.6µM*	27.6%[10 µM]	7.08µM*	-16.7%	u
CCOC(=O)c1sc(N/N=C/c2ccccc2)nc1C	u	14.1µM*	33.6%[10 µM]	8.91µM*	2.2%	u
NC(=O)CSc1nccn1Cc1ccccc1	4.1%	x	u	10µM*	0.1%	x
Cc1sc(NC(=O)c2ccco2)nc1-c1ccccc1	-12.0%	14.1µM*	0.7%[10 µM]	-5.4%	-16.2%	1.5%
Cc1ccc(S(=O)(=O)O)cc1C	x	-3.5%	-8.9%	3.3%	5.4%	u
COc1ccc(-n2c(C)c(C(C)=O)c3cc(O)ccc32)cc1	3.3%	3.98µM*	-10.4%[10 µM]	-8.5%	0.316µM*	1.5%
CC(=O)CC1(O)C(=O)N(Cc2ccccc2)c2ccccc21 (configuration not stated)	-0.2%	-4.3%	-11.7%	u	8.1%	9.5%
O=[N+]([O-])c1cccc(Cl)c1NCCNS(=O)(=O)c1ccc(Cl)cc1	1.2%	-4.5%	20.0%[10 µM]	u	-4.8%	-15.3%
COc1ccccc1CNc1ccnc(-c2cccnc2)n1	x	x	4.8%	7.3%	x	u
C=CCCCCCCCCCCCc1ccco1	-2.7%	0.794µM*	x	u	x	20.4%
Cc1ccc2occ(CN3CCN(Cc4ccccc4)CC3)c(=O)c2c1	-19.2%	-7.3%	-6.0%	u	11.4%	1.8%[0.0737 µM]
O=[N+]([O-])c1cccc(N=Cc2sc3ccccc3c2O)c1	28.2µM*	x	11.2%	u	15.9%	15.8%[46 µM]
CCn1c2ccccc2c2cnc(N=CN(C)C)c(C#N)c21	u	-29.9%	-72.7%	u	8.91µM*	-10.3%
O=C(N/N=C/c1c(O)ccc2ccccc12)c1[nH]ncc1Br	31.6µM*	-18.5%	-82.8%[10 µM]	2.8%	1.12µM*	u
O=C(CCl)Nc1ccccc1C(=O)c1ccccc1	0.5%	x	24.2%[10 µM]	25.1µM*	-1.5%	-0.2%[46 µM]
Cc1cccc(CNc2ncnc3ccc(-c4c(C)noc4C)cc23)c1	u	12.6µM*	-61.1%	3.7%	x	u
O=C(NCc1cccs1)C1CCC(CNS(=O)(=O)c2ccccc2)CC1 (configuration not stated)	12.8%	x	x	5.01µM*	13.0%	x
Cc1sc2nc(-c3ccccc3)[nH]c(=O)c2c1-c1ccccc1	u	u	-5.0%[10 µM]	u	16.5%	15.8%
SMILES	JMJD2E inh	HPGD inh	HTT ATP protect	ALDH1A1 block	HTT aggregate	LMNA splice mod
Cc1cc2c(=O)n(Cc3ccco3)c(SCC(=O)c3ccc(Cl)s3)nc2s1	u	28.2µM*	26.5%	15.8µM*	u	20.2%
COc1ccc(/C=N/NC(=O)Cc2n[nH]c(=O)[nH]c2=O)cc1	-5.5%	x	19.9%[10 µM]	x	4.5%[9.22 µM]	x
O=C(NC1CCCCC1)c1ccc(CNc2nc(=S)[nH]c3ccccc23)cc1	6.5%	x	10.7%	4.8%	-4.6%	-7.4%[46 µM]
CC(C)C(=O)Nc1ccc(C(=O)N2CCCCCC2)cc1	-0.1%	2µM*	1.3%	0.0%	8.3%	5.6%
CC[n+]1c(C)sc2sc3ccccc3c21	14.1µM*	x	16.2%[10 µM]	x	8.0%[9.22 µM]	x
COc1ccc(C(NC(=O)c2ccc(F)cc2)c2ccccc2)cc1 (configuration not stated)	-3.0%	x	-23.8%[10 µM]	22.4µM*	13.4%	-10.2%
CCCCC(=O)Nc1nc(C)c(-c2csc(Nc3cc(Cl)ccc3OC)n2)s1	u	u	-43.0%	10µM*	24.5%	9.7%
NC1=NC(=O)/C(=C/c2cccs2)S1	0.5%	-51.8%	-34.7%	-5.7%	26.1%	-11.0%
O=C(c1ccc2c(c1)OCO2)C1CCCN(C(=O)NCc2ccccc2)C1 (configuration not stated)	-4.3%	x	17.0%[10 µM]	-7.8%	-17.5%[9.22 µM]	u
COc1cc(CCC(=O)Nc2cccc(S(=O)(=O)N(C)C)c2)cc(OC)c1OC	1.2%	-1.2%	-32.9%[0.074 µM]	0.2%	-7.5%	u
O=C(/C=C/c1ccccc1Cl)c1ccc(O)cc1	6.5%	x	2.3%[10 µM]	-3.1%	-9.0%[9.22 µM]	x
COc1ccc(Cl)cc1NC(=S)NNC(=O)c1cccs1	13.2%	x	0.3%[10 µM]	10µM*	-8.0%[9.22 µM]	-5.4%[46 µM]
Cc1ccc(S(=O)(=O)Nc2cc(C(C)C)c(O)cc2C)cc1	4.8%	-7.9%	-4.0%	2µM*	-1.5%	u
Cc1ccc(CNC(=O)C2CC(=O)N(c3ccc(OCC(=O)N4CCCC4)cc3)C2)cc1 (configuration not stated)	6.2%	-23.6%	9.1%[1.9 µM]	-7.8%	-1.6%	-3.0%
CCOC(=O)c1ccc(NC(=O)c2cnn(-c3ccc(C)cc3C)c2C2CCN(C(=O)OC(C)(C)C)CC2)cc1	x	x	x	x	x	-6.2%[46 µM]
O=c1c2ccccc2sn1-c1ccc(S(=O)(=O)N2CCCCC2)cc1	x	x	18.8%[10 µM]	x	x	x
O=C(CN1C(=O)CC(c2ccco2)Sc2ccccc21)NCC1CCCO1 (configuration not stated)	-17.5%	-9.5%	-21.4%	10µM*	6.4%	0.9%
CC(C)CC(=O)Nc1nnc(S(=O)(=O)N2c3ccccc3CC2C)s1 (configuration not stated)	x	x	x	x	x	5.4%[46 µM]
Cc1ccc(S(=O)(=O)Oc2ccc3c(c2)O/C(=C\c2cccnc2)C3=O)cc1	0.5%	-25.3%	26.5%[10 µM]	11.2µM*	1.3%	0.0%
O=C(NCc1ccco1)c1ccc(N2CCOCC2)c([N+](=O)[O-])c1	7.3%	x	-34.4%	u	6.5%[9.22 µM]	7.7%[46 µM]
O=C(Nc1ccc2c(c1)ncn2-c1ccccc1)c1ccco1	-3.3%	31.6µM*	0.6%[10 µM]	u	-0.4%	-12.3%
O=C(c1ccc(Cl)cc1)c1c[nH]c(C(=O)C(Cl)(Cl)Cl)c1	5.5%	u	-21.5%	8.91µM*	-0.1%	-11.0%
CCc1ccccc1NS(=O)(=O)c1ccc2c(c1)OCC(C(=O)N1CCCC1)O2 (configuration not stated)	x	x	x	x	x	-14.9%[46 µM]
